IMPase Li inh: cell-permeable IMPase inhibitors with lithium potentiation | 210,000 tested, 0.35% active | AID 1457 | CHO-M1 cells, IP1 TR-FRET (IP-One), carbachol + lithium | Potency, µM (doses to about 59.4 µM), most hits filed as inhibitors;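 also: IP1 builds up when IMPase is blocked and the TR-FRET signal falls; nearly all actives have a fitted effect of over 50% in size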
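Lithium-sensitised IP1 accumulation assay; M1-expressing CHO cells treated 30 min at 37C with compound. Competitive antibody detection by time-resolved FRET followed a 10 min room-temperature lysis step.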
IMPase cell inh: membrane-permeable compound that blocks inositol monophosphatase | 120,000 tested, under 10 active | P97697 | CHO-M1 cells, IP1 accumulation, HTRF TR-FRET ratio | inhibition (IP1 accumulation), % at 46.1 µM; active = well fitted curve in the direction sought with a large enough effect in the signal ratio, not every such curve was filed as active; inconclusive = small, poorly fitted or top-dose-only effect, or a change in a side signal; inactive = no such curve, though single readings can be large or run the other way; the % refers to the signal ratio;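 also: cells stimulated with carbachol in lithium chloride buffer; higher means more IMPase inhibition seen as more IP1 and lower FRET ratio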
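Carbachol-driven Gq signalling in CHO-M1 cells (2000/well) generates IP1. Compounds that block IMPase raise IP1 and so reduce the FRET signal from Eu-anti-IP1 and d2-IP1 after a 10 min room-temperature lysis.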
ALDH1A1 block: inhibitors of human aldehyde dehydrogenase 1A1; 220,000 tested, 7.3% active; Purified ALDH1A1, NADH fluorescence, propionaldehyde substrate; Potency, µM (series often up to 75.3 µM), most hits filed as inhibitors; active = well fitted inhibition curve with a large enough effect, not every such curve was filed as active; inconclusive = small, poorly fitted or top-dose-only effect, or another doubt; inactive = no such curve, though single readings can be large or run the other way
NPSR antagonist: neuropeptide S receptor (human) antagonism, cAMP. Potency, µM (highest dose often 38.3 µM), hits mostly inhibitors. 220,000 tested, 1% active. AID 1461. CHO-NPSR cells, cAMP TR-FRET, antagonist mode. Q6W5P4; also: nearly all actives have a fitted effect of over 50% in size
Target sequence (Q6W5P4 whole entry, looked up): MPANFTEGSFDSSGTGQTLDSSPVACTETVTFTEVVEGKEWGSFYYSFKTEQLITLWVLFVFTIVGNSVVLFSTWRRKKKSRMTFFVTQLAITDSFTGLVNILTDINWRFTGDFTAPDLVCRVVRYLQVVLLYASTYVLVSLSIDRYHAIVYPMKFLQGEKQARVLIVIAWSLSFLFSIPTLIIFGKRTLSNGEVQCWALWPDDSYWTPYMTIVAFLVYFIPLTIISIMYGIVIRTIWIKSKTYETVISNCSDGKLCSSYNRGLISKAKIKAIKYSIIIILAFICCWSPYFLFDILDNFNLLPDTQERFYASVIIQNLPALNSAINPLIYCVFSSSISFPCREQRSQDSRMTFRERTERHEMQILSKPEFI
HPGD inh: HPGD (human) dehydrogenase inhibition | Potency, µM, most hits filed as inhibitors | 150,000 tested, 4.3% active | purified HPGD, NADH fluorescence kinetic, PGE2 substrate | P15428 | AID 894; active = well fitted inhibition curve with a large enough effect, not every such curve was filed as active; inconclusive = small, poorly fitted or top-dose-only effect, or another doubt; inactive = no such curve, though single readings can be large or run the other way
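NADH formation kinetics: reaction with 30 uM PGE2 and 1 mM NAD+ (final), 20 nM enzyme, Tris-HCl pH 8 with Tween 20, after 15 min compound preincubation at room temperature. Fluorescence change, last versus first of five reads.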
12-hLO inh: blocks human 12-lipoxygenase activity; P18054; purified 12-hLO, xylenol orange hydroperoxide absorbance; Potency, µM (series often up to 57.1 µM), usual class: inhibitors; 150,000 tested, 0.12% active; AID 1452; also: nearly all actives have a fitted effect of over 55% in size
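Purified human 12hLO (150 nM final) was preincubated with compounds for 15 min at room temperature in 25 mM Hepes pH 7.0, 0.01% Triton X-100, then reacted with 40 uM arachidonic acid for 30 min. Hydroperoxide was detected with ferrous iron/xylenol orange.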
Each line names hits and unclear results; the compound was inactive in the other large screens. This is a sample that favours compounds with a hit; in the whole collection about 8.9% have one here. Unless noted, calls follow the shape of the dose curve; as a rule, active = well fitted curve in the direction sought with a large enough effect; inconclusive = small, poorly fitted or top-dose-only effect, or another doubt; inactive = no such curve, though single readings can be large; an effect the other way counts as inactive or inconclusive.

CCC(C(=O)Nc1cc(Cl)c(OC)cc1OC)c1ccccc1 (configuration not stated)	ALDH1A1 block 20µM (no result: IMPase cell inh, HPGD inh, 12-hLO inh)
Cc1cccc(NC(=S)NCC2CCCO2)c1 (configuration not stated)	HPGD inh 14µM
COc1ccc(N2CCN(C(=O)c3ccc(Br)cc3)CC2)c([N+](=O)[O-])c1	ALDH1A1 block 13µM (no result: IMPase cell inh, HPGD inh, 12-hLO inh)
Cc1cccc(CN2CCN(CC(=O)N3CCCC3)C2=O)c1	none
S=C(NCC1CCCO1)Nc1ccc(Cl)cc1Cl (configuration not stated)	HPGD inh 28µM (no result: IMPase cell inh)
CCc1c(C)nc2ncnn2c1N1CCC(C(=O)NCc2cccs2)CC1	none (no result: IMPase cell inh, HPGD inh, 12-hLO inh)
CCCC(=O)Nc1ccc(Sc2ccc([N+](=O)[O-])cc2)cc1	HPGD inh 18µM
O=C(CCc1ccccc1)OCC(=O)c1ccc([N+](=O)[O-])cc1	ALDH1A1 block 8.9µM (no result: IMPase cell inh, HPGD inh, 12-hLO inh)
Cc1ccc(S(=O)(=O)N2CCCCC2)cc1NC(=O)COC(=O)Cc1cccc2ccccc12	ALDH1A1 block inconclusive (no result: IMPase cell inh)
O=C(CCc1nnc(-c2ccccc2)o1)NC1CCCCC1	none (no result: IMPase cell inh, HPGD inh, 12-hLO inh)
CS(=O)(=O)N1N=C(c2ccco2)CC1c1ccc(Cl)cc1 (configuration not stated)	ALDH1A1 block 8.9µM
Cc1ccsc1C1Nc2ccccc2C(=O)N1O (configuration not stated)	HPGD inh 18µM (no result: IMPase cell inh)
O=C(NNC(=O)c1c(F)cccc1F)c1sccc1-n1cccc1	none (no result: IMPase cell inh, HPGD inh, 12-hLO inh)
CC(C)(C)NC(=O)CSc1ncnc2c1nnn2Cc1ccccc1Cl	ALDH1A1 block inconclusive, NPSR antagonist inconclusive, HPGD inh 32µM
Cc1ccccc1-c1nnn(CC(=O)N2CCN(S(=O)(=O)c3ccc(Cl)cc3)CC2)n1	none
CC1=C(C#N)C(c2ccoc2)C(C(=O)OCc2ccccc2)=C(N)S1 (configuration not stated)	ALDH1A1 block 28.2µM
CCOC(=O)c1c(C)c(C(=O)Nc2ccccc2)c(C)n1CC	none
COc1ccc2nc(NNC(=O)COc3ccccc3)sc2c1	ALDH1A1 block 20µM (no result: IMPase cell inh, HPGD inh, 12-hLO inh)
Cc1cc2cc(CN(Cc3cccs3)S(=O)(=O)c3ccc4c(c3)OCCO4)c(=O)[nH]c2cc1C	none
c1ccc2sc(SCSc3nc4ccccc4s3)nc2c1	none (no result: IMPase cell inh)
CCOC(=O)c1c(NC(=O)CCC(=O)O)sc2c1CCCCC2	ALDH1A1 block 8.9µM, HPGD inh 8.9µM (no result: IMPase cell inh)
c1ccc(C2=Nn3c(Cn4nnc5ccccc54)nnc3SC2)cc1	none (no result: IMPase Li inh, IMPase cell inh, ALDH1A1 block, HPGD inh, 12-hLO inh)
O=C(O)C1CCN(C(=O)CSc2nc3ccccc3s2)CC1	none (no result: IMPase cell inh, HPGD inh, 12-hLO inh)
CCOC(=O)c1c(NC(=O)c2cc(-c3cccc(O)c3)on2)sc(C(C)=O)c1C	ALDH1A1 block inconclusive (no result: IMPase cell inh)
NC(=O)c1cc[n+](CC(=O)c2ccc(NC(=O)c3ccccc3)cc2)cc1	ALDH1A1 block 4.5µM (no result: IMPase cell inh, HPGD inh, 12-hLO inh)
Cc1cc(C=O)c(C)n1-c1ccc(Oc2ccc([N+](=O)[O-])cn2)cc1	ALDH1A1 block 10µM (no result: IMPase cell inh)
CC(=O)Nc1ccc(C2=NN(Cc3nnc(-c4ccccc4)o3)C(=O)SC2)cc1	HPGD inh 5µM (no result: IMPase cell inh)
CC1=NCCN1S(=O)(=O)c1c(C(C)C)cc(C(C)C)cc1C(C)C	ALDH1A1 block 2.2µM (no result: IMPase cell inh, HPGD inh, 12-hLO inh)
O=C(CCN1C(=O)C2C3C=CC(C3)C2C1=O)N1CCN(c2ccccn2)CC1 (configuration not stated)	ALDH1A1 block inconclusive, HPGD inh inconclusive
O=C(Cn1c(O)c(/C=C2\C=Nc3ccccc32)sc1=O)Nc1ccc2c(c1)OCO2	none
Cc1ccc(NC(=O)COC(=O)CN2C(=O)COc3ccccc32)cc1	none
CC1CC(=O)C2=C(C1)OC(N)=C(C#N)C2c1coc2ccccc2c1=O (configuration not stated)	ALDH1A1 block 18µM
c1ccc2c(c1)ncn2Cc1nnc2sc(-c3ccncc3)nn12	ALDH1A1 block 10µM, HPGD inh 7.9µM
O=[N+]([O-])c1ccc(N2CCN(C(=S)Nc3cccc(F)c3)CC2)cc1	ALDH1A1 block 14µM (no result: IMPase cell inh, HPGD inh, 12-hLO inh)
CCOC(=O)c1c(CSC(=N)N)n(-c2ccc(Br)cc2)c2cc(Br)c(OC(C)=O)cc12	ALDH1A1 block inconclusive, NPSR antagonist 10µM, HPGD inh inconclusive (no result: IMPase cell inh)
